The source of these data is PubChem BioAssay (NCATS).

Results filed as inconclusive are left out. For some assays here: Measured potencies and affinities stand elsewhere. Calls of active or inactive are those of the source.

The conditions of assay [1]: Ebola virus entry reporter assay, green channel fluorescence.
For assay [2] the following is noted: Ebola virus entry cell assay, ratio channel.
The nature of assay [3]: High-throughput drug toxicity screening in the BPDCN cell line Gen2.2 (AID 1224824; call rule not given here;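 note: cells exposed to compounds for 48 h before reading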). The following applies: Gen2.2 BPDCN cells; at 45.8 µM (top of the series). The procedure, abridged:
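CellTiter-Glo luminescence after 48 h compound exposure of Gen2.2 cells; percent activity set with DMSO as 100% and bortezomib (9.2 uM final) as 0%. Cells seeded at 500 per well, RPMI + 10% FBS, 37 °C.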

A short description of assay [4]: High-throughput drug toxicity screening in the BPDCN cell line Cal-1 (AID 1224825; call rule not given here). Particulars: Cal-1 BPDCN cell viability, qHTS; at 45.8 µM (top of the series). In outline:
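Cal-1 cells, 500 per well in phenol-red-free RPMI with 10% FBS, exposed to compounds for 48 hours at 37C, 5% CO2. Viability read by CellTiter-Glo luminescence; percent activity normalized to DMSO (100%) and 9.2 uM bortezomib final (0%).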
(In general: In qHTS, concentration-response curves come from the screen itself.)

Assay [5] is described as follows: qHTS assay for measurement of the activity of small molecule inhibitors on Zika virus induced Caspase-3 activity in human iPSC derived neural progenitor cells (hNPCs) (AID 1224857). Note: % of control where 0% means no effect; nearly all actives have a fitted effect of over 65% in size. The following applies: hNPCs ZIKV-induced caspase-3/7, Caspase-Glo luminescence, 6 h; series mostly up to 45.7 µM. In outline:
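After overnight (16–20 h) culture at 350 cells/well, hNPCs get compound, then ZIKV 2 FFU/cell one hour later. Six hours on, Caspase-Glo 3/7 is added and luminescence measured.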

Assay [6] can be described thus: qHTS assay for measurement of the activity of small molecule inhibitors on Zika virus induced Caspase-3 activity in human astrocytoma cells (AID 1224859).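 Note: plate controls were ZIKV-infected untreated cells for no effect and uninfected cells for full effect.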 The following applies: SNB-19 ZIKV-induced caspase-3/7, luminescence, 6 h; series mostly up to 45.7 µM. The procedure, abridged: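 Inhibition of Zika-induced caspase-3/7 activity: SNB-19 cells, 1 h compound pretreatment, ZIKV 2 FFU/cell for 6 h at 37 C, Caspase-Glo luminescence read-out.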

Assay [7] is described as follows: qHTS Screen of the MIPE 4.0 Collection Against Ewings Sarcoma (RDES) (AID 1259252). Note: nearly all actives have a fitted effect of over 35% in size. Note: potency is the fitted concentration of half-maximal effect. The following applies: RD-ES Ewing sarcoma viability, CellTiter-Glo, 48 h; series mostly up to 45.8 µM. The procedure, abridged:
(§1)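 Dose series incubated 48 h with cells in RPMI plus 5% FBS, glutamine and penicillin/streptomycin; cell viability then quantified via CellTiter-Glo.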

Assay [8] can be described thus: qHTS Screen of the MIPE 4.0 Collection Against Ewings Sarcoma (TC71) (AID 1259253). Note: nearly all actives have a fitted effect of over 40% in size. Note: potency is the fitted concentration of half-maximal effect. The following applies: TC71 Ewing sarcoma viability, CellTiter-Glo, 48 h; series mostly up to 45.8 µM. The procedure, abridged:
as §1

The nature of assay [9]: qHTS Screen of the MIPE 4.0 Collection Against Ewings Sarcoma (EW8) (AID 1259255).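 For viability: 100% = DMSO-treated cells and 0% = medium-only wells without cells.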 Note: nearly all actives have a fitted effect of over 35% in size. Note: potency is the fitted concentration of half-maximal effect. The following applies: EW8 Ewing sarcoma viability, CellTiter-Glo, 48 h; series mostly up to 45.8 µM. In outline:
as §1

Assay [10] is described as follows: qHTS Screen of the MIPE 4.0 Collection Against Ewings Sarcoma (TC32) (AID 1259256).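 Note: 100% = DMSO-treated cells and 0% = medium-only wells without cells; nearly all actives have a fitted effect of over 45% in size.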 The following applies: TC32 Ewing sarcoma viability, CellTiter-Glo, 48 h; series mostly up to 45.8 µM. The procedure, abridged:
as §1

A short description of assay [11]: qHTS assay to identify small molecule inhibitors of chordoma cells - UCH-1 (AID 1259355). Note: % is set by controls: 0 for no effect and ±100 for the full control effect; nearly all actives have a fitted effect of over 55% in size. Particulars: UCH-1 chordoma viability, CellTiter-Glo, 48 h, combination; series mostly up to 46.1 µM. In outline: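 Cells (800/well) were seeded and left overnight at 37 C, 5% CO2, then treated with drugs at 15 concentrations plus a combination mix of auranofin, camptothecin, doxorubicin, rubitecan and topotecan. Viability after 48hr was read by CellTiter-Glo luminescence.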

Assay [12] can be described thus: qHTS assay to identify small molecule inhibitors of chordoma cells - UCH-2 (AID 1259356). Note: % is set by controls: 0 for no effect and ±100 for the full control effect. The following applies: UCH-2 chordoma viability, CellTiter-Glo ATP luminescence, 48 h; series mostly up to 46.1 µM.

On to `COC(=O)[C@@H]1CC2=CC(=O)CC[C@]2(C)[C@@]23O[C@@H]2C[C@@]2(C)[C@@H](CC[C@@]24CCC(=O)O4)[C@H]13`, for which the result in assay [1] and in [2] was inactive.
For the molecule `CC(=O)Nc1nnc(S(N)(=O)=O)s1`, the call in assay [1] and in assay [2] was inactive.
As to `CN1CCN(C2=Nc3cc(Cl)ccc3Nc3ccccc32)CC1`, the molecule was classed as inactive in assay [1] and in assay [2].
In the case of `CCOc1ccccc1OCCN[C@H](C)Cc1ccc(OC)c(S(N)(=O)=O)c1`, the outcome in [1] and in assay [2] was inactive.
`Cc1onc(-c2c(Cl)cccc2Cl)c1C(=O)N[C@@H]1C(=O)N2[C@@H]1SC(C)(C)[C@@H]2C(=O)O`: the result in [1] and in assay [2] was inactive.
Regarding `CNC1(C)C2CCC(C2)C1(C)C` (centres undefined), the molecule was called inactive in assay [1] and in [2].
`Cn1cnc([N+](=O)[O-])c1Sc1ncnc2nc[nH]c12`: the outcome in assay [1] and in [2] was inactive.
Regarding `Nc1[nH]c(=O)ncc1F`, the molecule was called inactive in assay [1] and in assay [2].
As to `CN1CCc2cccc3c2[C@H]1Cc1ccc(O)c(O)c1-3`, the outcome in assay [1] and in [2] was inactive.
Take `Cc1ccccc1C(=O)Nc1ccc(C(=O)N2CCCC(O)c3cc(Cl)ccc32)c(C)c1` (centres undefined): the molecule was called inactive in [1] and in [2].
Turning to `O=C(OC1C[C@H]2CC[C@@H](C1)[N+]21CCCC1)C(O)(c1ccccc1)c1ccccc1` (some centres undefined), the molecule was called inactive in [1] and in [2].
Regarding `COC1=CC(=O)C[C@@H](C)[C@]12Oc1c(Cl)c(OC)cc(OC)c1C2=O`, the result in assay [1] and in [2] was inactive.
Consider `C#CCN(C)[C@H](C)Cc1ccccc1`, for which, in assay [3], the cell viability, % of control (lower = more cytotoxic) turned out to be 160%. In assay [4], the viability (% of control) is 105%. The Potency entry in assay [5], in [7], in assay [8], in [9], in assay [10] and in assay [11] was “inactive” throughout. For the same molecule, in [12], the Potency result is “inactive”. Besides, the call in assay [6] was inactive.
On to `N[C@@H](Cc1ccc(N(CCCl)CCCl)cc1)C(=O)O`, for which, in assay [3], the cell viability, % of control (lower = more cytotoxic) worked out at 5.36%. Also, the viability (% of control) in assay [4] came out at 4.8%. Besides, the Potency entry in assay [5] and in assay [10] was “inactive” in each case. For the same molecule, the call in assay [6] was inactive. Besides, the Potency in assay [7] is 5.26 µM (active); in assay [8], 9.35 µM (active); in assay [9], 3.32 µM (active).
The AC50 is the midpoint of the concentration-response curve, whichever way the signal moves. As to `CCCN(CCc1cccs1)[C@H]1CCc2c(O)cccc2C1`, the AC50 in assay [2] was 15.8 µM (active).
On to `O=C1N=C(O)CN1/N=C/c1ccc(-c2ccc([N+](=O)[O-])cc2)o1`, for which the result in assay [2] was inactive.
